How the values were obtained:
[1] = molecular target: Sphingosine kinase 1 (Homo sapiens) (UniProt Q9NYA1); settings: at 1 µM;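 also: mean SPHK1 inhibition value reported from the GSK PKIS kinase panel screen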
[2] = molecular target: T1, Sphingosine kinase 2 (Homo sapiens) (UniProt Q9NRA0); settings: at 0.1 µM
T1 sequence (whole entry): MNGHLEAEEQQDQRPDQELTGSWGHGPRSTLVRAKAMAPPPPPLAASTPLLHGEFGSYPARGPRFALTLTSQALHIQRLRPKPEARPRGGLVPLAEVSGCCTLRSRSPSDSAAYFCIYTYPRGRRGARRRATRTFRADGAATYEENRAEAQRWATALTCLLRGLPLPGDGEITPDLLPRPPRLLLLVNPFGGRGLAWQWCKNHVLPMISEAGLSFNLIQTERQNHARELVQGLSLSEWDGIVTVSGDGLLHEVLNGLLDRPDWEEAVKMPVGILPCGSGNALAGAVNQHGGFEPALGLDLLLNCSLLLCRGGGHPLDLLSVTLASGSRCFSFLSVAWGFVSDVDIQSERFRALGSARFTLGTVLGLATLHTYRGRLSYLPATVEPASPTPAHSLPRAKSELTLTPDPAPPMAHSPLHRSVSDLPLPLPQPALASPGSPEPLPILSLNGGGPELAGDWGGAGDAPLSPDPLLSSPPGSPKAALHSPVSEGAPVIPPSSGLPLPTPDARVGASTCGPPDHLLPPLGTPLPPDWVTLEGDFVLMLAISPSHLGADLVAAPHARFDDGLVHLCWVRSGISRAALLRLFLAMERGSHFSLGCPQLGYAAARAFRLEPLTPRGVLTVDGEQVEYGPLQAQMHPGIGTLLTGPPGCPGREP

[3] = molecular target: T1, Sphingosine kinase 2 (Homo sapiens); settings: at 1 µM
[4] = molecular target: Casein kinase II subunit alpha (Homo sapiens) (UniProt P68400); settings: at 0.1 µM
[5] = molecular target: Casein kinase II subunit alpha (Homo sapiens) (UniProt P68400); settings: at 1 µM
[6] = molecular target: T2, Inhibitor of nuclear factor kappa-B kinase subunit alpha (Homo sapiens) (UniProt O15111); settings: at 0.1 µM
T2 sequence (whole entry): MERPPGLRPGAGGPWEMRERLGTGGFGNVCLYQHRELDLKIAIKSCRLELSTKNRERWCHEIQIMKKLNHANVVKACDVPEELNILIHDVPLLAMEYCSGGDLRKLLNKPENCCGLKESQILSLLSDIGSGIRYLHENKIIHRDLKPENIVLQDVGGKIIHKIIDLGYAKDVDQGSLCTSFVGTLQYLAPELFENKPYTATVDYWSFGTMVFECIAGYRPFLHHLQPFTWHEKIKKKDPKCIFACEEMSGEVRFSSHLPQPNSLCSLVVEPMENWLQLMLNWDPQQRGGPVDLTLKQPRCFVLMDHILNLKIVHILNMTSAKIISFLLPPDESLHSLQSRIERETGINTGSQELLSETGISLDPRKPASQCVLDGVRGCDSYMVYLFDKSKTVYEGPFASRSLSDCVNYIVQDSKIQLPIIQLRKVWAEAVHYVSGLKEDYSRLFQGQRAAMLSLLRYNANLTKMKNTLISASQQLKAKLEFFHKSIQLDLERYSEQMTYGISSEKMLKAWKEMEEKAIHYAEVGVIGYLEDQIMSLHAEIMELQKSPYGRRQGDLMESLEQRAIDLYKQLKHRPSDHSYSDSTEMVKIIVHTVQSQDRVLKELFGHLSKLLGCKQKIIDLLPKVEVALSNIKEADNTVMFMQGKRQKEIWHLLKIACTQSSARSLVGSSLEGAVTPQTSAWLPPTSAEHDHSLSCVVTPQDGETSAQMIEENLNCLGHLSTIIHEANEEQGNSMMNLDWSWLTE

[7] = molecular target: T2, Inhibitor of nuclear factor kappa-B kinase subunit alpha (Homo sapiens); settings: at 1 µM
[8] = molecular target: T3, Inhibitor of nuclear factor kappa-B kinase subunit beta (Homo sapiens) (UniProt O14920); settings: at 0.1 µM
T3 sequence (whole entry): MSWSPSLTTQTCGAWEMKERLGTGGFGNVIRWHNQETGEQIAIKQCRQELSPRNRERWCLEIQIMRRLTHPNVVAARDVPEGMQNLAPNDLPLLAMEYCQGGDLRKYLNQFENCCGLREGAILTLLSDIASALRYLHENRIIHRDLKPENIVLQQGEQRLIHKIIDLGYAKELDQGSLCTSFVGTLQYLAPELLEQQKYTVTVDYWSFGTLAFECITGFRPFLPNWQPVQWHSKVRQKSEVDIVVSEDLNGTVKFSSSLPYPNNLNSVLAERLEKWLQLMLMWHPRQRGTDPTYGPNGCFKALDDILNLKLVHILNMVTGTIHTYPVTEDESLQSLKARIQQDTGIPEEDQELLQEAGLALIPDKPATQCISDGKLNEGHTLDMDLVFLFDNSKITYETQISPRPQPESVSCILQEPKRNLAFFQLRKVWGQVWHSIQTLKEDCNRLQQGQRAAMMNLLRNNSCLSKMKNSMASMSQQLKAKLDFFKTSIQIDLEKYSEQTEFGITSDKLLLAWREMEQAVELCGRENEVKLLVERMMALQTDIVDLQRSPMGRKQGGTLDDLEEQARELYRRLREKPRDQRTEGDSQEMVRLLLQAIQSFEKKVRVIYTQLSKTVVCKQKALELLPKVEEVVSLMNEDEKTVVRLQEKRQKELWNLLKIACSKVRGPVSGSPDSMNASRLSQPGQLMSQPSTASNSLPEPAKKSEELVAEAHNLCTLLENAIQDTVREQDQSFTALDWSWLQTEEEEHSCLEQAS

[9] = molecular target: T3, Inhibitor of nuclear factor kappa-B kinase subunit beta (Homo sapiens); settings: at 1 µM
[10] = molecular target: T4, Inhibitor of nuclear factor kappa-B kinase subunit epsilon (Homo sapiens) (UniProt Q14164); settings: at 0.1 µM
T4 sequence (whole entry): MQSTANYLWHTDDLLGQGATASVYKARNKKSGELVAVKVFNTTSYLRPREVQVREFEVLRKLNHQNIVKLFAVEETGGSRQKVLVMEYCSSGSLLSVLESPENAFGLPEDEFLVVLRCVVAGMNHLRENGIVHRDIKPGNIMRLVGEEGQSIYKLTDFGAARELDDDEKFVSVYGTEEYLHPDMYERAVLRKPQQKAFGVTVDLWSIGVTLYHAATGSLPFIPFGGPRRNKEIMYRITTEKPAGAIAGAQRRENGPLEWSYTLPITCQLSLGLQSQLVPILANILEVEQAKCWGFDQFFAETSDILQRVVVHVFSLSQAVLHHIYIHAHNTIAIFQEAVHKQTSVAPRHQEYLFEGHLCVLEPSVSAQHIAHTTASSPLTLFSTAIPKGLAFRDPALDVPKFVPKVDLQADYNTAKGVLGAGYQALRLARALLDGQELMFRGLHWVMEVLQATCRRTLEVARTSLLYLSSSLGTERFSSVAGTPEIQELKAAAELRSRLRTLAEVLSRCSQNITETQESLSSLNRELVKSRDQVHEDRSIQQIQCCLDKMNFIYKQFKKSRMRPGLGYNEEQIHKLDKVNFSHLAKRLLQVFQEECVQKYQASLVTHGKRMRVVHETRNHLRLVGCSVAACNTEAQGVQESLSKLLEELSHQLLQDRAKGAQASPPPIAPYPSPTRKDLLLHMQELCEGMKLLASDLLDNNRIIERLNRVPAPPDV

[11] = molecular target: T4, Inhibitor of nuclear factor kappa-B kinase subunit epsilon (Homo sapiens); settings: at 1 µM
[12] = molecular target: T5, Serine/threonine-protein kinase Nek1 (Homo sapiens) (UniProt Q96PY6); settings: at 0.1 µM
T5 sequence (whole entry): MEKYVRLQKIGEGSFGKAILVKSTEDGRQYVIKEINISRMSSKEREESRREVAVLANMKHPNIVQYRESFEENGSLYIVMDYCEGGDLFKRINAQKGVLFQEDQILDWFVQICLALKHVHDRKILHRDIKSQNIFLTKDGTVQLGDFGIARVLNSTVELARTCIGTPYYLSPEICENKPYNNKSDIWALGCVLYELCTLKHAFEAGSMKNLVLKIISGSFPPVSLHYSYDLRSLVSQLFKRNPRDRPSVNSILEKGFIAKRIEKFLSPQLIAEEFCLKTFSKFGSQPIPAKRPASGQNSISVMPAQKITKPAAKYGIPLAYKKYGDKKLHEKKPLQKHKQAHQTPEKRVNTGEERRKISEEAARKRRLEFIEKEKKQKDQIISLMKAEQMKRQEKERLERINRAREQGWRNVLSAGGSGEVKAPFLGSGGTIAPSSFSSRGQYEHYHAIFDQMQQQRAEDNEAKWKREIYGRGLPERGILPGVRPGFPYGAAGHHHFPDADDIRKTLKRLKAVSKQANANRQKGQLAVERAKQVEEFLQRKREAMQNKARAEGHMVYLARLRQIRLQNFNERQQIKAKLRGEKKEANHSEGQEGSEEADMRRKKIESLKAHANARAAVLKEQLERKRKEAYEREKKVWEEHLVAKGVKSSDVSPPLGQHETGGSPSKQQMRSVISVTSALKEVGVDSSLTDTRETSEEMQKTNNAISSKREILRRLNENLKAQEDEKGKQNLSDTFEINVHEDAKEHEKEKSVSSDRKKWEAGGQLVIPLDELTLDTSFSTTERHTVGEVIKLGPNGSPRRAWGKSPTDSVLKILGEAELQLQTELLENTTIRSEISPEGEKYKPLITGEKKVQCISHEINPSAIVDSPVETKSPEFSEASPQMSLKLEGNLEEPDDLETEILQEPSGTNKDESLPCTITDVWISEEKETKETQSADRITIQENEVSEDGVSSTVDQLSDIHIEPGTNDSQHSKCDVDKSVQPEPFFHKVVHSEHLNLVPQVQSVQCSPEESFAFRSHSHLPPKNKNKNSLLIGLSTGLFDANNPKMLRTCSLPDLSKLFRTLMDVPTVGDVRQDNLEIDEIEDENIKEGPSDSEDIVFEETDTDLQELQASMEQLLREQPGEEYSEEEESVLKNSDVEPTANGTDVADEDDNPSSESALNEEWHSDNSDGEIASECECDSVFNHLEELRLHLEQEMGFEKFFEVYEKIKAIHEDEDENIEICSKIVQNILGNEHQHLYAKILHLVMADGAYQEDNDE

[13] = molecular target: T5, Serine/threonine-protein kinase Nek1 (Homo sapiens); settings: at 1 µM
[14] = molecular target: T6, Serine/threonine-protein kinase Nek2 (Homo sapiens) (UniProt P51955); settings: at 0.1 µM
T6 sequence (whole entry): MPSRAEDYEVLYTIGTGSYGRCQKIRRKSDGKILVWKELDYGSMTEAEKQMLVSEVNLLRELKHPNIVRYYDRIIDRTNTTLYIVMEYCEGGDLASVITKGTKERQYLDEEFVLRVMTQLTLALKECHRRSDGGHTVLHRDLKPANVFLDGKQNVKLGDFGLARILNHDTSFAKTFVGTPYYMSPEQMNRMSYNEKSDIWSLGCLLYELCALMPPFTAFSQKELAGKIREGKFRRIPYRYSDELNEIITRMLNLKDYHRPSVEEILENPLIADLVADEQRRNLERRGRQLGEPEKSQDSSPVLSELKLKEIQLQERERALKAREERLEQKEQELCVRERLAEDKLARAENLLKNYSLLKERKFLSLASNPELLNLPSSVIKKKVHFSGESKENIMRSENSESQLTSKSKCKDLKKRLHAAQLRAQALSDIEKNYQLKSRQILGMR

[15] = molecular target: T6, Serine/threonine-protein kinase Nek2 (Homo sapiens); settings: at 1 µM
[16] = molecular target: Serine/threonine-protein kinase Nek6 (Homo sapiens) (UniProt Q9HC98); settings: at 0.1 µM
[17] = molecular target: Serine/threonine-protein kinase Nek6 (Homo sapiens) (UniProt Q9HC98); settings: at 1 µM
[18] = molecular target: Serine/threonine-protein kinase Nek7 (Homo sapiens) (UniProt Q8TDX7); settings: at 0.1 µM
[19] = molecular target: Serine/threonine-protein kinase Nek7 (Homo sapiens) (UniProt Q8TDX7); settings: at 1 µM
[20] = molecular target: T7, Serine/threonine-protein kinase Nek9 (Homo sapiens) (UniProt Q8TD19); settings: at 0.1 µM;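 also: reported value is the mean percent inhibition of NEK9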
T7 sequence (whole entry): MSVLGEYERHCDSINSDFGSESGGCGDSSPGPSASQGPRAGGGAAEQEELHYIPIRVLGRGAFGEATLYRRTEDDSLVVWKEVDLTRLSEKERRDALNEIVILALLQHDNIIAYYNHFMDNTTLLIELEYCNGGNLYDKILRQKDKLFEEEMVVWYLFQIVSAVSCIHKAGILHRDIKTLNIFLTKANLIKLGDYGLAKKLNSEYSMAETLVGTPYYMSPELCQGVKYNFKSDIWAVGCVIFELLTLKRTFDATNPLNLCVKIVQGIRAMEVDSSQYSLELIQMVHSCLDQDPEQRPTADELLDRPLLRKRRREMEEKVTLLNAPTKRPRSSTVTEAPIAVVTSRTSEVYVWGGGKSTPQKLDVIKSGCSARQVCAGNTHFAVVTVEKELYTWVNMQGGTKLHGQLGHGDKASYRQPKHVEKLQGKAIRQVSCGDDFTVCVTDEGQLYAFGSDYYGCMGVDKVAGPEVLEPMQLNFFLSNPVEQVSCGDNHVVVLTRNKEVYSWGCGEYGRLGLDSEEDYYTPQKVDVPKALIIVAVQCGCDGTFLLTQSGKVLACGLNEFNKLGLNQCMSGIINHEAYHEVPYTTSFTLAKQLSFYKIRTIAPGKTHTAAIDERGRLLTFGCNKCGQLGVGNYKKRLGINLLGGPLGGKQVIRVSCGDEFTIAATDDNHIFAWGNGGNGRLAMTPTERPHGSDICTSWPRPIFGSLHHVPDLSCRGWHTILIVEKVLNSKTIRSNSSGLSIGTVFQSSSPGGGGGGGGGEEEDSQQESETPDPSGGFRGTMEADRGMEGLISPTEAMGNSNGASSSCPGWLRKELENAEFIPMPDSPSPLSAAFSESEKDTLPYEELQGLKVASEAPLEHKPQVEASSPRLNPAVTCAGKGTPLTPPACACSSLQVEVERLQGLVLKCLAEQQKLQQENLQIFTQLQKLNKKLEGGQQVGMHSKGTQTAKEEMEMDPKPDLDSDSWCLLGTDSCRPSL

Chain of Casein kinase II subunit alpha (Homo sapiens) (P68400 whole entry, looked up): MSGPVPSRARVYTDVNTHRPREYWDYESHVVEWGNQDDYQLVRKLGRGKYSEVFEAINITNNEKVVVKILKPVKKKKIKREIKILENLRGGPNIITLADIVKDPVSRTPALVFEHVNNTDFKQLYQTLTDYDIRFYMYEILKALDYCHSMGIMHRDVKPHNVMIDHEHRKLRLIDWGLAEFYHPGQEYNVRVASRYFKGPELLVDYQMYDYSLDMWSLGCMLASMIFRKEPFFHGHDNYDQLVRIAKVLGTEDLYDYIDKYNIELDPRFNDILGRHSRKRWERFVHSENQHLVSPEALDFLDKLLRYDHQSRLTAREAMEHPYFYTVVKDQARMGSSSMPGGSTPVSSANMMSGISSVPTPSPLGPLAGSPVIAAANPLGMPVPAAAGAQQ
Chain of Serine/threonine-protein kinase Nek7 (Homo sapiens) (Q8TDX7 whole entry, looked up): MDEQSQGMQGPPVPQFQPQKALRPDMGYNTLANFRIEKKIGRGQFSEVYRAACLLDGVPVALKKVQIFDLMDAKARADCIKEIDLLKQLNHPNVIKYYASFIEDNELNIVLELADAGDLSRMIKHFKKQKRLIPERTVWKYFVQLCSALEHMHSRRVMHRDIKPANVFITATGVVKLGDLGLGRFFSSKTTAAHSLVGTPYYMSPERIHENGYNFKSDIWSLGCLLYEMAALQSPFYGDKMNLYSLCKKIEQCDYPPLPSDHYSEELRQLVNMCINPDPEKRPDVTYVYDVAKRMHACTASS
Chain of Serine/threonine-protein kinase Nek6 (Homo sapiens) (Q9HC98 whole entry): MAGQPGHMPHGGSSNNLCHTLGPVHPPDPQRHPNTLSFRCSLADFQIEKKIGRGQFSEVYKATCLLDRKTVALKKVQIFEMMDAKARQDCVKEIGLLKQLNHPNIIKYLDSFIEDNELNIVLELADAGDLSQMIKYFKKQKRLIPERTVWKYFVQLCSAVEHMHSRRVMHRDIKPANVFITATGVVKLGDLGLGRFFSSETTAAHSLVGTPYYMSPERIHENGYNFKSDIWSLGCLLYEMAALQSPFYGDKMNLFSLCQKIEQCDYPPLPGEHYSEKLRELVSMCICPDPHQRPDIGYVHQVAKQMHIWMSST
Chain of Sphingosine kinase 1 (Homo sapiens) (Q9NYA1 whole entry): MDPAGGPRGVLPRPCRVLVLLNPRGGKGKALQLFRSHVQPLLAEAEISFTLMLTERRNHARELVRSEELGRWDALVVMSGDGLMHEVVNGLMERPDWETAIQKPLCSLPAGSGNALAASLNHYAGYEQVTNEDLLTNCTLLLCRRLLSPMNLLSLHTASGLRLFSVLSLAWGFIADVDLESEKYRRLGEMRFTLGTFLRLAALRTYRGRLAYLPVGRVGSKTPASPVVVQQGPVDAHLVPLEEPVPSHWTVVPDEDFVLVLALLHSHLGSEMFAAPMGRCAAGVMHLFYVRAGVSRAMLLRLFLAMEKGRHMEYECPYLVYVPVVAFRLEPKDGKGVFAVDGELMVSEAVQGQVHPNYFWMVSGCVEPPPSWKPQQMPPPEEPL

Row | Structure (SMILES) | inhibition [1] [%] | inhibition [2] [%] | inhibition [3] [%] | inhibition [4] [%] | inhibition [5] [%] | inhibition [6] [%] | inhibition [7] [%] | inhibition [8] [%] | inhibition [9] [%] | inhibition [10] [%] | inhibition [11] [%] | inhibition [12] [%] | inhibition [13] [%] | inhibition [14] [%] | inhibition [15] [%] | inhibition [16] [%] | inhibition [17] [%] | inhibition [18] [%] | inhibition [19] [%] | inhibition [20] [%]
1 | NS(=O)(=O)c1ccc(N/N=C2\C(=O)Nc3ccc(Cl)cc32)cc1 | -4.27 | 0 | -3.44 | 4.94 | 14 | -0.36 | 10.7 | 4.8 | 5.46 | 7.49 | 8.2 | 2.48 | 3.33 | 4.08 | 4.1 | 4.79 | 4.93 | 2.88 | 3.63 | 7.35
2 | C[C@@H](Oc1cc(-n2cnc3ccc(OCC4CCN(C)CC4)cc32)sc1C(N)=O)c1ccccc1C(F)(F)F | 1.96 | -2.47 | -0.08 | 6.68 | 7.31 | -3.27 | -3.79 | -5.4 | -3.39 | -3.26 | -1.35 | 18.4 | 60.5 | 23.6 | 69.2 | -1.61 | 0.33 | -2.74 | -0.71 | 88.3

From ChEMBL document CHEMBL1961873, “Compounds: GSK PKIS; Assays: Nanosyn kinase panel” (2012)
